Screens from PubChem.
Compounds with a hit are over-represented: about 14% of the library has one in this group of screens.
FBPA Giardia inh: blocks Giardia fructose-bisphosphate aldolase activity; hit rate 0.71% among 290,000; Potency, µM (series often up to 59.6 µM), for inactives: at the top dose activity, negative = inhibition, most hits filed as inhibitors; purified Giardia FBPA; A8B2U2; note: potency is the fitted concentration of half-maximal effect; nearly all actives have a fitted effect of over 55% in size
Target sequence (A8B2U2 whole entry, looked up): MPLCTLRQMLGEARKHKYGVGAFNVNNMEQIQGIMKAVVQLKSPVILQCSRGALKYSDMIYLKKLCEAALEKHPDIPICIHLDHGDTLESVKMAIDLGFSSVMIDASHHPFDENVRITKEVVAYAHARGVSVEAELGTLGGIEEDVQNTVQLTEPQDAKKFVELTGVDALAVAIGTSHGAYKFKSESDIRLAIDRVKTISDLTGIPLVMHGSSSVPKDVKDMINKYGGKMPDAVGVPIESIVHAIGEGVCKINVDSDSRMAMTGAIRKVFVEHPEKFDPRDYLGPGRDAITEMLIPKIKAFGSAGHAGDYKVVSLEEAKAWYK
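40 nM FBPA preincubated 10 min at RT with compound (up to 57.5 uM final), then substrate plus GAPDH/TPI/NAD/arsenate coupling and diaphorase/resazurin added. Fluorescence read after 20 min at RT, 525/598 nm.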
Pf growth 96h: inhibits malaria parasite growth, 96 h | Potency, µM (series often up to 28.7 µM), without a hit: at the top dose activity change, negative = inhibition, hits mostly inhibitors | hit rate 6.9% among 320,000 | AID 504834 | P. falciparum luciferase reporter growth, 96 h; note: potency is the fitted concentration of half-maximal effect
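Readout is luminescence from an integrated firefly luciferase in P. falciparum. Red cells, 2% hematocrit and 0.05% parasitemia final, were cultured with compound through two parasite generations (96 hours) at 37 C, 5% CO2.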
Pf growth 48h: P. falciparum growth inhibition at 48 hours (one generation) | hit rate 5.9% among 310,000 | P. falciparum luciferase growth in erythrocytes, 48 h | Potency, µM (doses to about 28.7 µM), for the others: at the highest dose activity change, negative = inhibition, usual class: inhibitors | AID 504832; note: potency is the fitted concentration of half-maximal effect
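Read-out is firefly luciferase luminescence from an integrated reporter in P. falciparum, so falling signal marks reduced parasite growth. Infected erythrocytes were at 2% hematocrit and 0.1% parasitemia (final) in Albumax-supplemented RPMI 1640.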
HCMV inh: human cytomegalovirus inhibition. HFF cells, HCMV-luciferase reporter, 72 h; hits give low values. AID 1259415. activity change, negative = inhibition, % at 57.5 µM. hit rate 4.5% among 410,000; in the data active = activity change below about -60%; inconclusive = no clear call, values can overlap the other calls; inactive = above about -39%
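Screen run at 2 compound doses on HFFs infected with reporter HCMV, MOI 1 PFU/cell. Luciferase activity from cell lysates at 72 h post infection gave inhibition relative to buffer-only and Salinomycin wells.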
Sm TGR block: blocks Schistosoma mansoni thioredoxin glutathione reductase | Q962Y6 | purified TGR, DTNB reduction, TNB absorbance 405 nm | Potency, µM (highest dose often 114 µM), for the others: at the top dose activity change, negative = inhibition, hits mostly inhibitors | hit rate 3% among 360,000 | AID 485364; note: potency is the fitted concentration of half-maximal effect; nearly all actives have a fitted effect of over 60% in size
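TGR 20 nM + NADPH 100 uM (dispensed conc.), cpd preinc 15 min RT; start with NADPH (500 uM addition) then DTNB (15 mM addition). Kinetic TNB absorbance, 405 nm filter. Four-parameter Hill fit across titration.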
Numbers without * were called inactive; u = inconclusive; x = not tested or not shown; [ ] = remark or other dose. Unless noted, calls come from the whole dose curve; as a rule, active = well fitted curve in the direction sought with a large enough effect; inconclusive = small, poorly fitted or top-dose-only effect, or another doubt; inactive = no such curve, though single readings can be large; an effect the other way counts as inactive or inconclusive. % is set by controls: 0 for no effect and ±100 for the full control effect.

SMILES	FBPA Giardia inh	Pf growth 96h	Pf growth 48h	HCMV inh	Sm TGR block
O=C(N/N=C/c1ccccc1C(=O)O)c1cc(-c2ccc3c4c(cccc24)CC3)n[nH]1	2.2%	-17.7%	u	-61.2*	-2.8%
O=C(CN1CCN(C/C=C/c2ccccc2)CC1)NCc1ccccc1	0.0%	-26.4%	-1.8%	-6.5	10.8%
COc1cc2c(cc1OC)C1=C(C#N)COCN1CC2	u	3.7µM*	u	u	20µM*
CCN(Cc1ccccc1)S(=O)(=O)c1c(C)[nH]c(C)c1C(=O)N1CCCCC1	3.0%	u	u	6.6	-27.9%
Oc1ccc(C=Nc2ccc(N3CCOCC3)cc2)c(O)c1	-20.3%	x	-29.9%	11.2	u
O=C(C1CC1)N1CCc2cc(Br)cc(S(=O)(=O)N3CCOCC3)c21	6.3%	37.2%	5.22µM*	-7.5	-4.0%
CNC(=O)Nc1cccc(-c2cc(-c3c(Cl)cccc3Cl)no2)c1	3.0%	u	-20.1%	-74.4*	1.5%
O=C(Nc1ccc(C#Cc2ccccc2)cc1)C1CC1	-2.9%	0.0%	-51.0%	-64.1*	-3.4%
COc1cccc(CN(C)CC(=O)Nc2ccccc2C(C)C)c1	u	-11.9%	u	-64.7*	7.5%
CC1CCCN(c2nc3c(c(=O)[nH]c(=O)n3C)n2Cc2ccccc2Cl)C1 (stereo not drawn)	3.6%	-25.3%	u	-82.4*	-14.3%
CC(Oc1ccccc1F)C(=O)N1CCC(c2nc3ccccc3o2)CC1 (stereo not drawn)	x	x	x	u	0.3%
Cc1cccc(Cn2cccc(C(=O)Nc3ccc(F)cc3F)c2=O)c1	x	x	x	-30.2	7.1%
CC(/C=N/NC(=O)c1cccs1)=C\c1ccco1	u	u	78.0%	-32.0	31.6µM*
O=C(COC(=O)/C=C/c1ccco1)NCCN1C(=O)CSC1=O	x	x	x	-23.6	x
COc1ccc(CCNC(=O)CC2Nc3ccccc3NC2=O)cc1 (stereo not drawn)	-16.4%	u	x	27.0	0.0%[11.4 µM]
NC(=S)Nc1ccc(Cl)c(Cl)c1	-4.0%	27.0%	36.6%	-60.1*	10.8%
O=C(NCCCN1CCCC1)c1ccc(CS(=O)(=O)c2ccc(Br)cc2)o1	-17.1%	u	x	1.2	-20.3%
Oc1cc2c(cc1C(c1ccc(Cl)c(Cl)c1)N1CCCC1)OCO2 (stereo not drawn)	u	u	u	-97.0*	0.501µM*
CCN1C/C(=C/c2ccc(OC)c(O)c2)C(=O)/C(=C/c2ccc(OC)c(O)c2)C1	-12.1%	1.65µM*	2.62µM*	-102.9*	-0.7%
CCOc1cc(C(c2c(C)[nH]n(-c3ccccc3)c2=O)c2c(C)[nH]n(-c3ccccc3)c2=O)ccc1O	x	x	x	-105.1*	3.16µM*
Cc1ccc(-c2csc(=S)[nH]2)cc1	12.3%	134.4%	152.1%	-15.0	-7.7%
CCOC(=O)c1cccn1C1C(=O)N(Cc2ccc(C(F)(F)F)cc2)c2ccc(OC(F)(F)F)cc21 (stereo not drawn)	x	x	x	-13.1	x
CCOc1ccc(N(C)S(=O)(=O)c2ccc(C)c(C(=O)NCc3ccccc3OC)c2)cc1	x	9.28µM*	11.7µM*	-11.9	-0.2%
CN(C)CCCN(C(=O)CCS(=O)(=O)c1ccccc1)c1nc2cc3c(cc2s1)OCO3	x	23.4%	18.0%	-112.8*	3.98µM*
Cc1cccc(C)c1NC(=S)Nc1ccc(Cl)c(Cl)c1	-12.7%	-20.7%	u	-30.4	0.1%
Cc1cccc(CNc2ncnc3ccc(-c4ccc(C(=O)N(C)C)cc4)cc23)c1	-7.7%	x	x	x	x
CCOc1ccc(NS(=O)(=O)c2ccc(-c3coc(C)n3)cc2)cc1	u	0.9%	24.9%	0.0	-7.5%
CCOC(=O)C1(Cc2ccccc2C)CCCN(C(=O)c2ccc(OC)o2)C1 (stereo not drawn)	-4.8%	u	u	-6.9	u
CCCCC1=CC2=C(c3ccco3)C(=O)C(C)(OC(=O)c3ccc(OC)cc3)C(=O)C2=CN1CC(C)C (stereo not drawn)	u	u	27.0%	11.7	14.1µM*
